Pf Dd2 inh: qHTS Primary assay for Inhibitors of Plasmodium falciparum Dd2 growth in vitro; P. falciparum Dd2 growth, SYBR Green, 72 h; Potency, µM (series often up to 28.9 µM), usual class: inhibitors; 120,000 compounds, 4.3% hits; AID 1347417, 2020; active means well fitted inhibition curve with a large enough effect; further: nearly all actives have a fitted effect of over 65% in size
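Readout: SYBR Green fluorescence, 485 nm excitation, 535 nm emission, after ~16 h lysis at 37C. Before that, Dd2-infected red cells (2.5% hematocrit) grew 72 h with compound, 29 uM top final concentration.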
Large screens that a line does not name were inactive. The full list was thinned out, with hits kept by preference.

COc1ccc(-c2nc3c(c(=O)[nH]2)CCN(C(=O)CSc2ccccc2)C3)cc1	Pf Dd2 inh 4.5µM
O=S(=O)(c1cccc(F)c1)N1CCC(OC2CCN(Cc3ccccc3)CC2)CC1	Pf Dd2 inh 2.82µM
CCN1CCC(N(Cc2ccc3c(c2)OCO3)C(=O)Nc2ccccc2OC)CC1	none
COc1ccc(NC(=O)N2CCc3c(C(=O)NC(C)C)cccc32)cc1	none
COc1ccc(-c2cn3nc(N4CCC(C(=O)Nc5cc(Cl)ccc5OC)CC4)sc3n2)cc1	none
CCC1CN(Cc2cn(Cc3ccccc3)nc2-c2cc3ccccc3o2)CCO1 (stereo not drawn)	Pf Dd2 inh 10µM
CCCCN(CC)CCNC(=O)C1CCCN(S(=O)(=O)c2cccc3nsnc23)C1 (stereo not drawn)	none
Fc1ccc(Nc2c(-c3ccccn3)nc3ccc(Cl)cn23)cc1	Pf Dd2 inh 8.9µM
O=C1CC(c2ccccc2)N(S(=O)(=O)c2cccc(F)c2)CCCCCCN1 (stereo not drawn)	none
COc1cccc(C(=O)N2CCn3c(nn(-c4ccncc4)c3=O)C2)c1	none
O=C1NCCCCCN(C(=O)CCCc2ccccc2)[C@H]2CCC[C@@H]12	none
COc1ccc(-c2noc(-c3ccc(N4CCN(c5ccccc5)CC4)c([N+](=O)[O-])c3)n2)cc1	none
Cc1cn2nc(C(=O)NCc3ccccc3C)cc2c(=O)[nH]1	none
O=[S+]1([O-])NCC2(CCN(Cc3ccc(F)cc3)C2)Nc2ccccc21 (stereo not drawn)	none
COc1ccc(-c2nc3c(c(SCc4cc(C)ccc4C)n2)Cc2c(CO)cnc(C)c2O3)cc1	none
Cc1cc2cc(-c3c(C)noc3C)nc(NC3CC3)c2o1	none
COCCNC(=O)c1nc(-c2ccccc2OC)c2cnccn12	none
Cc1cc(C(=O)N2CCCCCCNC(=O)CC2c2ccccc2)nn1C (stereo not drawn)	none
O=C(N[C@@H]1CCOC[C@H]1OCCO)c1ccc(CN2CCCCCC2)cc1	none
CCC1(C(=O)NCc2ccc(C(C)C)cc2)CCCCC(=O)N1 (stereo not drawn)	none
COc1ccc(-c2onc(C)c2C)cc1S(=O)(=O)N1CCC(C)CC1	none
CN1CCC(NC(=O)Cc2c[nH]c3ncc(-c4ccccc4)cc23)CC1	none
Cc1cn2cc(C(=O)N(C)CCC(O)c3ccccc3)ccc2n1 (stereo not drawn)	none
CCCS(=O)(=O)N1CCc2nc(N3CCc4ccccc4C3)[nH]c(=O)c2CC1	none
O=C(COc1ccccc1Cl)Nc1ccc2nc(SCC(=O)N3CCOCC3)sc2c1	none
O=C(Cc1ccccc1C(F)(F)F)N1CCC2(CC1)[C@H](O)C[C@@H]2O	none
COc1ccc(-n2cccn2)c(CN2CC[C@H](CO)[C@H](O)C2)c1	none
CCC(CC)n1nc(C)cc1NC(=O)CCCn1cnc2ccccc2c1=O	none
CCCCOc1cccc(C(=O)N(Cc2cccs2)c2ccc(OC)cc2)c1	Pf Dd2 inh 0.32µM
COc1ccc(OC)c(S(=O)(=O)N2CCOCCNC(=O)[C@@H]3CCC[C@@H]32)c1	none
Cc1noc(-c2cn(C3CCN(C(=O)c4cccc(F)c4)CC3)nn2)n1	none
COc1ccc(N2CC(C(=O)N3CCOCC3)NC2=O)cc1 (stereo not drawn)	none
CN1CCC(C(=O)N2Cc3ccccc3CC3(CCCCN3CC3CCNCC3)C2)CC1 (stereo not drawn)	none
O=C(NCc1ccc(N2CCOCC2)cc1)c1cc[nH]c1C1CCCNC1 (stereo not drawn)	none
COc1ccc(-c2noc([C@@H]3Cc4nc[nH]c4CN3C(=O)NC3CCCCC3)n2)cc1	Pf Dd2 inh 13µM
COc1cc(=O)n2c(c1C(=O)NCc1ccc(Cl)cc1)CCCC2	none
CCN1CCN(c2ccc(C(=O)N3CCCC(c4ccccc4)CC3)cn2)CC1 (stereo not drawn)	none
CC1CCC(NC(=O)C2CCN(C(=O)c3ncn4c3COC(c3ccc(F)cc3)C4)CC2)CC1 (stereo not drawn)	none
O=C(N[C@@H]1CN(c2ncccn2)C[C@H]1CO)c1nccc2ccccc12	none
CC(=O)N1CCCC(Cc2ncc(C)n2C(C)C)C1 (stereo not drawn)	none
CNC(=O)c1ccc(OC)c(-c2cc(N)nc3[nH]ccc23)c1	none
CCOC(=O)C1CCCN(C(=O)C2CCN(c3nnc(C)c4c(C)n(-c5ccccc5)nc34)CC2)C1 (stereo not drawn)	Pf Dd2 inh 10µM
COc1ccc(-c2cc3ccc(O)c(CN4CCCC(C)C4)c3oc2=O)cc1OC (stereo not drawn)	Pf Dd2 inh 4.5µM
COc1ccc(N2CCN(C3CCCN(Cc4cc(=O)[nH]c(=O)[nH]4)C3)CC2)cc1 (stereo not drawn)	none
C=Cc1ccc(Cn2c(C(=O)O)c(CNCc3ccccc3)c3ccc(C)cc32)cc1	Pf Dd2 inh 7.9µM
O=C1C(OCC2CC2)C2(CCCCC2)N1C1CCN(Cc2ccncc2F)CC1 (stereo not drawn)	none
C[S+](=O)([O-])c1ccc(-c2cc(C(=O)N3CCN(c4ncccn4)CC3)nn3cccc23)cc1	none
CN1CC2(CCN(Cc3ccccn3)CC2)CC1C(=O)N1CCOCC1 (stereo not drawn)	none
COCCNC(=O)CCCN1C(=O)COc2ccc(C(=O)COc3c(C)ccc(C)c3C)cc21	Pf Dd2 inh 10µM
O=C1CO[C@H]2CN(Cc3c[nH]c4ccccc34)C[C@H]2N1Cc1ccccn1	none
O=C(Nc1ccc(F)c(Cl)c1)N1CCC(Oc2ncccc2C(=O)N2CCOCC2)C1 (stereo not drawn)	none
O=C(Cc1cccc(C(F)(F)F)c1)N1CCCc2ncc(C(=O)N3CCCC[C@@H]3Cc3ccccc3)cc21	Pf Dd2 inh 11µM
CSc1cccc(N2C(=O)[C@@H]3C[C@@H](NC(=O)c4cccn4C)CCN3C2=O)c1	Pf Dd2 inh 10µM
CCc1nc(C)c(C(=O)N[C@H]2[C@@H]3CCO[C@@H]3[C@@H]2C2CCCC2)o1	none
O=[S+]([O-])(NCC1CN(Cc2ccncc2Cl)CC12CN(c1ccccc1)C2)c1ccccc1 (stereo not drawn)	none
COc1ccc2[nH]c3c(c2c1)CCNC31CCN(C(=O)Cc2ccncc2)CC1	none
CCc1ccc(C(=O)N2CCC(Cc3nc(-c4ccc(F)cc4)no3)CC2)cc1	none
O=[S+]([O-])(c1cccc(C(F)(F)F)c1)N1CC(Oc2ccc(F)cc2F)C1	none
O=C1NC2(CCN(C(=O)c3cccnc3)C2)N=C1c1ccncc1 (stereo not drawn)	none
O=S(=O)(NCC1(COc2cnccn2)C[C@@H](O)[C@@H](O)C1)c1ccc(F)cc1 (stereo partly drawn)	none
O=C(c1cc(=O)[nH]c2cc(F)ccc12)N1CCCC(CCc2ccc(F)cc2)C1 (stereo not drawn)	none
Cc1ccc(NC(=O)CCn2ccn3nc4c(c3c2=O)CCCC4)cc1C	none
CN1CCN(C)c2cnc(-c3cnn(Cc4ccccc4)c3)cc2C1	none
COCCOCc1nc(C2CCCN2C(=O)Nc2ccc(F)cc2F)no1 (stereo not drawn)	none
CCOCCCNC(=O)N1CCC(Cc2nc(-c3ccncc3)n[nH]2)CC1	none
CN(Cc1cccc(C(F)(F)F)c1)C(=O)C1CC1	none
Cc1ccc(-n2ncc(C(=O)NCc3cccs3)c2C2CCN(C(=O)OC(C)(C)C)CC2)c(C)c1	Pf Dd2 inh 11µM
CCOc1ccccc1NC(=O)Cn1c(N2CCOCC2)nc(C)cc1=O	none
COc1cc(NC(=O)CC2C(=O)NCCN2C(C)C)ccc1NC(=O)C(C)(C)C (stereo not drawn)	none
Cc1ccc(-n2c(C3CCN(C(=O)c4cc(Cl)ccc4F)CC3)n[nH]c2=O)cc1	none
CC(C)[C@@H](N)C(=O)N1CCC(n2nccc2NC(=O)c2ccccc2)CC1	none
CCc1cc(N2CCC(NCCc3cccc(Cl)c3)CC2)nc(C)n1	Pf Dd2 inh 11.2µM
Cc1ccc(C2Cn3nnc(-c4noc(-c5cccc(F)c5)n4)c3CO2)cc1 (stereo not drawn)	none
COc1ccc(-c2ccccc2NC(=O)C2CCCN(Cc3c(O)cccc3OC)C2)cc1 (stereo not drawn)	Pf Dd2 inh 1.8µM

Screening data from PubChem.
